# Bioassay records: PubChem, several laboratories
# HIF activator – HIF pathway transcriptional activation. U2OS HRE-luciferase reporter, luminescence; normalized: DMSO 0%, desferrioxamine 100%. activation, % at 7.5 µM (by protocol). hit rate 0.32% among 300,000. AID 1910;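 active = mean activation of at least 10% of the iron chelator positive control signal, with at least half of replicates also reaching 10%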
# NPR1 activator – GC-A (human) enzyme activation. P16066. HEK293 GC-A cells, cGMP TR-FRET, EC30 ANP; 0% at EC30 ANP, 100% saturating ANP. activation, % at 10 µM. hit rate 0.14% among 370,000. AID 1671463; in the data active = activation above about 40%
# Target sequence (P16066 whole entry, looked up): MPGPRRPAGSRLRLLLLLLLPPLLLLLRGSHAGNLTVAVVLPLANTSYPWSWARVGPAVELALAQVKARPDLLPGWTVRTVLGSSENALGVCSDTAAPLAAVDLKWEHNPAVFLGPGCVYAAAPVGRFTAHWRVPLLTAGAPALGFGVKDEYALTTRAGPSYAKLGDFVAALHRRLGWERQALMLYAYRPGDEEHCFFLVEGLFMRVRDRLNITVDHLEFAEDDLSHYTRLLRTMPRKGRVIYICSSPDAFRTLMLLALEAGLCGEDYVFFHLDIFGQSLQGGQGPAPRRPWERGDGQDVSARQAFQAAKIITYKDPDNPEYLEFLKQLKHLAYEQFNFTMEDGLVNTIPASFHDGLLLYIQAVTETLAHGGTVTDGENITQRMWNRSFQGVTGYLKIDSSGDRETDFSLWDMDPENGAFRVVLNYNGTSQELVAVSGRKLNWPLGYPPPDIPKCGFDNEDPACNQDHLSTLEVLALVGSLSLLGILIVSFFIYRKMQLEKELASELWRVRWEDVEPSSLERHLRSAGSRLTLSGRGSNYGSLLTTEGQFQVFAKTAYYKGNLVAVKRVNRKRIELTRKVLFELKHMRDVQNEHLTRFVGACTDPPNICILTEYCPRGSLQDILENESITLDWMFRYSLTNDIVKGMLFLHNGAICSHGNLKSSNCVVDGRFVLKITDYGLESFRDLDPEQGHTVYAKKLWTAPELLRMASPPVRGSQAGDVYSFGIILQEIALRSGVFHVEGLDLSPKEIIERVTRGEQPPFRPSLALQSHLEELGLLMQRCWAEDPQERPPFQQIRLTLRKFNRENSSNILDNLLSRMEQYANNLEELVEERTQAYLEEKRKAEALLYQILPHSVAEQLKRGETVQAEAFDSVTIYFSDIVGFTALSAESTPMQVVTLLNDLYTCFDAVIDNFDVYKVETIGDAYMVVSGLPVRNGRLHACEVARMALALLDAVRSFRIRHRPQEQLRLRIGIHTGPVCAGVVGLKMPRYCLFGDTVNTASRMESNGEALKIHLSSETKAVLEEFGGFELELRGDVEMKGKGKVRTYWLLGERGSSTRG
# NPR2 activator – GC-B (human) receptor activation. P20594. HEK293-GC-B cells, CNP EC30, cGMP TR-FRET; 0% at EC30 CNP, 100% saturating CNP. activation, % at 10 µM. hit rate 0.11% among 370,000. AID 1920062;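 active = activation at 10 µM reaching about 35% in either raw or pattern-adjusted values, limit read from the data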
# KLK7 zymogen act – activates the human kallikrein-7 zymogen. P49862. purified proKLK7, EDANS-DABCYL substrate fluorescence; 100% is mature enzyme control, 0% vehicle. activation, % at 7 µM. hit rate 0.9% among 370,000. AID 652039;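 active = activation above the mean of all tested compounds plus 3 SD, computed per campaign excluding outliers beyond control limits, cut at about 13% in these data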
# KLK7 act conf – confirmation of human kallikrein-7 zymogen activators; activation, % at 7 µM; AID 686949; purified proKLK7, EDANS-DABCYL substrate fluorescence; scaled: vehicle 0, mature enzyme 100; shares compounds with KLK7 zymogen act; hit rate 68% among 3,200;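 active = activation, as change over the incubation, above the mean of all tested compounds plus 3 SD, cut at about 13% in these data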
# EDANS-DABCYL int – optically interferes with EDANS-DABCYL signal, flagging KLK7 hits | shares compounds with KLK7 zymogen act | EDANS-DABCYL substrate fluorescence interference, no enzyme, 4 h; solvent 0%, active enzyme control 100% | activation, % at 7 µM | hit rate 80% among 3,200;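 active = activation above the all-compound mean plus 3 SD, ignoring values outside control-based bounds, cut at about 4.8% in these data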;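 note: value is the 4 h activation minus the activation read at time zero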
# A number is an active result; n = inactive; x = not tested or not shown. Shown are actives, neighbours in structure and some others; about 1.3% of the full set was active somewhere.
SMILES,HIF activator,NPR1 activator,NPR2 activator,KLK7 zymogen act,KLK7 act conf,EDANS-DABCYL int
NC(=O)c1cc2ccccc2oc1=NCc1ccccc1,n,n,n,n,x,x
O=C(O)c1ccccc1C(=O)Nc1ccccc1NC(=O)c1ccccc1C(=O)O,n,n,n,n,x,x
CN1C(=O)c2cc(NC(=O)Nc3ccccc3)ccc2OC[C@H]2O[C@@H](CC(=O)NCC(F)(F)F)CC[C@@H]21,x,n,n,n,x,x
O=C(CC(SCCO)c1ccc2c(c1)OCO2)c1ccco1 (stereo not given),n,n,n,17.4,48.4,45.8
O=C(c1cc2c(s1)-c1ccccc1OC2)N1CCCC1,n,n,n,73.9,61.7,68.8
COc1cc(NC(=O)c2cccs2)c(OC)cc1NC(=O)CCC(=O)Nc1ccc(C)cc1,n,n,n,123,n,n
CC(C)CCNc1c(-c2cccs2)nc2ccccn12,n,n,n,143.6,n,n
Cc1cc(F)cc(C)c1Cn1cnc2c(cnn2C(C)(C)C)c1=O,x,n,n,n,x,x
CCCc1cc2c(O)ccc(O)c2c(=O)o1,x,n,n,35.9,255.6,268.2
COc1ccc(S[C@]2(C(=O)N3CCN(c4ncccn4)CC3)CC(=O)N(C(=O)/C=C/c3ccccc3)[C@@H]2c2ccc(OC)cc2)cc1,x,n,n,n,x,x
CS(=O)(=O)N(CC(=O)N1CCOCC1)c1ccc2c(c1)OCO2,n,n,n,17,n,n
CN1CCN(C(=O)c2cc3c(=O)n4ccccc4nc3s2)CC1,n,n,n,48.2,70.2,70.9
Nc1ccc(-c2ccc(C(=O)O)s2)cn1,n,n,n,19.1,72.9,81.8
CC[C@]12c3[nH]c4ccccc4c3CCN1C(=O)C(CC(=O)NCCN1CCOCC1)C[C@@H]2C(=O)N1CCN(C(=O)c2ccco2)CC1 (stereo not given in full),x,n,n,n,x,x
O=C(NCCc1c[nH]c2ccccc12)c1ccc(Sc2ccccc2Cl)c([N+](=O)[O-])c1,x,n,n,n,x,x
CCNC(=O)C[C@H]1CC[C@H]2[C@@H](COc3ccc(NC(=O)c4ccc5c(c4)OCO5)cc3C(=O)N2C)O1,x,n,n,n,x,x
CCOc1ccc(CNC(=S)N/N=C\c2ccc([N+](=O)[O-])cc2)cc1,n,n,n,n,x,x
C/C(=N\Nc1ccc2nncn2n1)c1ccco1,n,n,n,n,x,x
CC(=O)NC(c1ccc(Cl)cc1)c1ccc2cccnc2c1O (stereo not given),x,n,n,n,x,x
CCC[C@H]1[C@@H](NC(=O)c2ccc(N(C)C)cc2)CC[C@@]23CCCN2C(=O)CCC[C@@H]13,x,n,n,x,x,x
O=c1[nH]c(=O)c2nc(-c3ccc(Cl)cc3)cnc2[nH]1,n,n,n,56.8,69.8,69.4
COc1ccc(OC)c(N=c2oc3cc(O)ccc3cc2C(N)=O)c1,n,56.3,n,14.2,n,14.8
O=C(N/N=C/c1ccccc1O)c1cccc2ccccc12,n,n,n,n,x,x
COC(=O)c1cc2c(s1)-c1cc(F)ccc1OC2,n,n,n,n,x,x
COc1ccc(C2C3=C(CC(C)(C)CC3=O)N(CCN3CCOCC3)C3=C2C(=O)CC(C)(C)C3)cc1,n,n,n,12.6,n,14.9
SMILES,HIF activator,NPR1 activator,NPR2 activator,KLK7 zymogen act,KLK7 act conf,EDANS-DABCYL int
COc1ccc(S[C@]2(C(=O)N3CCN(c4ncccn4)CC3)CC(=O)N(c3ccc4ccccc4c3)[C@@H]2c2ccc(OC)cc2)cc1,x,n,n,n,x,x
CC1(C)CC(=O)C2=C(C1)N(CCN1CCOCC1)C1=C(C(=O)CC(C)(C)C1)C2c1cccc(F)c1,n,n,n,33.9,23.2,20.1
CC(CCN1CCC(C(O)(c2ccccc2)c2ccccc2)CC1)Oc1ccc(F)cc1 (stereo not given),x,n,n,n,x,x
NC(=O)c1cc2ccc(O)cc2oc1=Nc1ccccc1,n,n,n,39.9,n,7.9
Cc1cc(C)nc(NC(=O)c2ccc([N+](=O)[O-])o2)n1,n,n,n,133.3,151.0,146.3
COc1cc2c(cc1OC)C(c1ccccc1)N(C(=O)CCl)CC2 (stereo not given),n,n,n,n,x,x
O=C(c1cccn2c(=O)c3ccccc3nc12)N1CCN(Cc2ccc3c(c2)OCO3)CC1,n,n,n,15.5,21.6,27.9
CC(C)C[C@H](NC1(C(=O)NCCc2c[nH]c3ccccc23)CCOCC1)C(=O)NCCCc1ccccc1,x,n,n,x,x,x
CCCNC(=O)OC1CC2CC1[C@H]1CCCCN1C2=O (stereo not given in full),x,n,n,45,n,n
COc1ccc(-c2cc3ccc(O)cc3oc2=O)cc1,n,n,n,53.0,75.3,74.1
CC(=NNC(=O)CSc1nnc(-c2ccccc2)n1-c1ccccc1)c1ccc2ccccc2c1,x,n,n,n,x,x
CCc1ccc2nc3nc(C)cc(C)c3c(N)c2c1,n,n,n,32.2,32.4,40.3
COC(=O)c1cc(C(C)c2c[nH]c3ccccc23)n2ccccc12 (stereo not given),x,n,n,n,x,x
COC(=O)c1nn(-c2ccc3c(c2)OCO3)cc1O,n,n,n,13.3,n,n
CCc1cc(=O)oc2cc(OC(=O)CN3C(=O)NC4(CCCC4)C3=O)ccc12,n,n,n,97.0,59.8,67.7
Cc1cc2cc(CNC(=S)NCc3ccccc3)ccc2n1C,n,n,n,n,x,x
CCN(CC)c1ccc(Nc2cc3n(c(=O)n2)CCc2cc(OC)c(OC)cc2-3)cc1,n,n,n,21,72,74
COc1cccc(C2c3[nH]c4ccccc4c3CCN2CCCn2cccn2)c1 (stereo not given),n,n,n,n,x,x
CC(C)Nc1nc(Cl)nc(NNC(=O)C(C)Oc2ccccc2)n1 (stereo not given),n,n,n,n,x,x
COCCNC(=O)Cc1c(C)c2c(cc(C)c3c(C)coc32)oc1=O,n,n,n,16,n,n
COc1ccc(CNC(=O)c2ccc3c(c2)N(C)CCS3)cc1,n,n,n,34.7,n,33.3
CCN(CC)CCN1C(=O)c2ccccc2NC1c1ccc(C)cc1 (stereo not given),n,n,n,74.6,28.8,37.1
CC(=O)c1cc2c(s1)-c1cc(F)ccc1OC2,n,n,n,71.3,68.6,74.4
CC1C(=O)N(Cc2cn(CCC3OCCCO3)nn2)CCS(=O)(=O)N1Cc1ccc(-c2ccccc2)cc1 (stereo not given),x,n,n,n,x,x
